Cycloheximide cs – affects cycloheximide protein synthesis inhibition readout, counter-screen. cell reporter, cycloheximide protein synthesis inhibition counterscreen. max response, %. actives 12% (n = 300,000); in the data active = max response mostly above about 13%, no sharp cut-off; inactive = mostly below about 14%; also: read at 38.3 µM for the half of the compounds with a filed dose; 0% is about no effect
Pf growth 48h – P. falciparum growth inhibition at 48 hours (one generation). actives 5.9% (n = 310,000). Potency, µM (series often up to 28.7 µM), for inactives: top-dose activity change, negative = inhibition, actives largely listed as inhibitors. P. falciparum luciferase growth in erythrocytes, 48 h; active = well fitted inhibition curve with a large enough effect; inconclusive = small, poorly fitted or top-dose-only effect, or another doubt; inactive = no such curve, though single readings can be large or run the other way; also: potency is read from the fitted curve at half-maximal effect; % is scaled to controls: 0 for no effect and ±100 for the full control effect
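Cell-based growth assay: transgenic P. falciparum expressing firefly luciferase, cultured in red cells within RPMI 1640 containing 0.5% w/v Albumax, 24 mM bicarbonate and gentamycin. A drop in luciferase activity indicates inhibition.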
Shiga toxin inh – inhibitors of Shiga toxin in Vero cells | actives 9.2% (n = 290,000) | inhibition, % at 38.7 µM | AID 2315 | Vero cells, Shiga toxin protein synthesis inhibition reporter; in the data active = inhibition mostly above about 28%, no sharp cut-off; inactive = mostly below about 43%; also: 0% is about no effect
SARS PLpro yeast – SARS-CoV PLP inhibition in yeast. S. cerevisiae expressing SARS-CoV PLpro, growth rescue. Potency, µM (highest dose often 32.9 µM), for inactives: at the highest dose activity, positive = growth rescue, usual class: activators. actives 0.19% (n = 330,000). AID 485353; also: potency is read from the fitted curve at half-maximal effect; 0% is about no effect; nearly all actives have a fitted effect of over 55% in size
NS1 function inh – blocks influenza NS1 protein function. Potency, µM (series often up to 46.1 µM), for the others: at the highest dose activity, positive = more growth. actives 0.4% (n = 270,000). AID 2326; also: potency is read from the fitted curve at half-maximal effect; actives are rising curves; nearly all actives have a fitted effect of over 50% in size
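S. cerevisiae expressing influenza A NS1, grown in glucose, washed, then diluted 1:100 into pH 6.0 -URA galactose medium with 23 nl compound. Growth recovery read as OD600; NS1-free strain serves as control.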
Pf growth 96h – inhibits malaria parasite growth, 96 h; P. falciparum luciferase reporter growth, 96 h; Potency, µM (titrated, usually from 28.7 µM), for inactives: top-dose activity change, negative = inhibition, hits mostly inhibitors; actives 6.9% (n = 320,000); AID 504834; active = well fitted inhibition curve with a large enough effect; inconclusive = small, poorly fitted or top-dose-only effect, or another doubt; inactive = no such curve, though single readings can be large or run the other way; also: potency is read from the fitted curve at half-maximal effect; % is scaled to controls: 0 for no effect and ±100 for the full control effect
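Plates of compound plus infected erythrocytes (2% hematocrit, 0.05% parasitemia final) incubate 96 hours, 37 C, 5% CO2. Detection reagent added; reduced luminescence from the parasites' luciferase reporter flags inhibition.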
The depositor's hits bear a star; ? = inconclusive; . = not tested or not shown; + = active, no number; [ ] = another dose, or the depositor's remark. Rows were chosen to be rich in hits. Some 21% of all compounds tested hit in one or more screens of this group. Unless noted, calls follow the shape of the full dose curve.

SMILES	Cycloheximide cs	Pf growth 48h	Shiga toxin inh	SARS PLpro yeast	NS1 function inh	Pf growth 96h
C/C(=N\NC(=O)c1sccc1C)c1cccnc1	41.3*	46.9%	89.1*	-0.8%	-0.8%	1.0%
O=C(c1ccccc1)N1CCN(C(=O)c2ccc3c(c2)OCCO3)CC1	-0.5	?	-5.9	-0.7%	.	19.6%
O=C(NNC(=O)c1cc(Cl)ccc1[N+](=O)[O-])c1csc(N2CCOCC2)n1	.	-17.1%	.	.	.	62.5%
O=C(c1cc(-c2cccc(Cl)c2)on1)N1CCCCCC1	26.6*	107.0%	116.5*	0.1%	-22.6%	35.4%
CC(=O)NC1=NN(C(C)=O)C(c2sccc2C)S1 (stereo not given)	-2.5	.	-6.2	-1.1%	-4.5%	-5.9%
Cc1c(N=C2N=C(NC(=O)NC(C)(C)C)c3ccccc32)c(=O)n(-c2ccccc2)n1C	5.1	13.1µM*	-16.5	-0.4%	.	?
CC(C)(C)c1ccc(OCCON2C(=O)CCC2=O)c(Cl)c1	38.8*	.	63.5*	-1.7%	-5.7%	-21.0%
Cc1cc(C=O)c(C)n1CC1CCCO1 (stereo not given)	-2.7	-21.6%	-21.4	2.1%	7.1%	.
O=C(NCc1ccccn1)c1ccc(OC2CCN(Cc3ccc(F)cc3F)CC2)cc1	19.4	11.7µM*	0.8	-2.8%	10.8%	-2.9%
COc1cc(C(=O)N[C@H](C(=O)NC2CCCCCC2)C(C)C)cc(OC)c1OC	5.9	.	-5.1	-12.4%	-1.6%	11.7µM*
Cc1cnc(NC(=O)C2CC=CCC2)s1 (stereo not given)	24.0*	58.9%	45.1*	2.0%	6.3%	27.7%
N#Cc1ccc(COC(=O)CSc2nnc(C3CCCCC3)n2N)cc1	0.5	-0.3%	-3.7	1.8%	4.1%	5.5%
O=C(O)CN1C(=O)COc2ccc(S(=O)(=O)N3CCCCCC3)cc21	-3.2	26.1%	-8.0	17.3%	0.9%	?
Cc1ccc(NC(=O)c2c(C)nc3ccccn23)cc1C	41.2*	385.3%	56.9*	-2.5%	.	256.0%
CCn1c(CC(=O)Nc2ccccc2F)nnc1SCC(=O)NC1CCCC1	-3.2	24.3%	-3.5	-1.0%	3.4%	18.1%
CCCn1nc(NC(=O)c2cccs2)c2cc3cc(OC)ccc3nc21	18.2*	?	29.4*	-5.1%	-76.6%	-21.1%
CC12CCC(=O)N1C(C(=O)Nc1ccccc1N1CCCCC1)CS2 (stereo not given)	.	10.4µM*	.	-1.8%	.	?
COCCn1c(C)cc(/C=C(\C#N)C(=O)OCC(=O)N(C)c2c(N)n(Cc3ccccc3)c(=O)[nH]c2=O)c1C	.	?	.	-2.2%	.	13.1µM*
Cc1ccc(S(=O)(=O)Nc2cccc(C(=O)N3CCN(c4ccccc4O)CC3)c2)cc1F	.	1.47µM*	.	-1.7%	.	?
Cc1c(C(=O)N2CCc3ccccc32)oc2ccccc12	55.0*	189.6%	68.5*	-16.2%	-22.6%	7.6%
COC(=O)c1ccc(CSc2nc3ccc(S(N)(=O)=O)cc3[nH]2)cc1	11.1	21.6%	17.8	5.8%	6.9%	26.4%
CCCN(CCC)CCCNC(=O)c1nn(-c2cccc(OC)c2)c(=O)c2ccccc12	4.1	?	8.0	1.0%	.	11.7µM*
Cc1nc2nc(NC(=O)c3ccco3)nn2c(C)c1Cl	9.2	117.0%	43.1*	-1.0%	10.9%	-17.8%
CCOC(=O)C1CCCN(S(=O)(=O)c2ccc(OC)cc2)C1 (stereo not given)	1.2	.	-4.3	4.9%	-6.5%	-26.4%
COc1cnn(-c2ccc(Br)cc2)c(=O)c1SCc1ccccc1	49.3*	14.4%	129.5*	-2.3%	-9.1%	22.2%
CCN(C(C)=O)c1ccc(Oc2nc(OC)cc(OC)n2)cc1	21.0	22.2%	1.5	-1.5%	.	-7.9%
COc1cc(/C=N/Nc2nc(=O)[nH]nc2C)cc(OC)c1O	26.6*	?	94.5*	-0.3%	0.9%	?
CN(C)c1ccc(SC#N)cc1	0.5	6.57µM*	-2.0	1.4%	-3.7%	2.94µM*

Assay outcomes deposited in PubChem by National Center for Advancing Translational Sciences (NCATS).
